Screens deposited in PubChem BioAssay by several laboratories.
PolyA inh: inhibitors of polyadenylation in S. cerevisiae; S. cerevisiae SKY197-pL101 polyadenylation reporter, beta-gal luminescence; efflux-impaired pdr1/pdr3 knockout yeast; score 100 = 6 SD above DMSO; activity score, % at 12 µM; hit rate 0.02% among 300,000; AID 1875;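 active means lowest replicate activity score at least 50, where 100 means six control SD above control mean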;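 further: yeast exposed to compound for 9 h at 30 °C; higher score means more reporter readthrough which indicates perturbed polyadenylation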
NALP1 inh: NALP1 inhibition. AID 2071. S. cerevisiae NALP1/ASC/caspase-1 growth, X-gal OD620, 72 h. hit rate 0.61% among 280,000. inhibition, % at 10 µM; in the data active means inhibition mostly above about 24%, no sharp cut-off; inactive means mostly below about 32%
EBNA-1 inh: blocks EBNA-1 binding to DNA | inhibition, % at 14.8 µM | hit rate 0.34% among 300,000 | EBNA-1 DNA binding, fluorescence polarization; in the data active means inhibition above about 28%
NLRP3 yeast inh: inhibitors of NALP3 inflammasome in yeast | Yeast reconstituted NLRP3/ASC/caspase-1, beta-gal luminescence, 24 h | inhibition, % at 10 µM | hit rate 0.39% among 330,000 | AID 2825;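 active means inhibition of 50% or more; inactive means inhibition below 50%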;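 further: plate controls were induced DMSO wells for no effect and uninduced yeast grown without galactose for full effect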
dFosB activator: mouse delta FosB homodimer activation; P13346; purified delta FosB, TAMRA-CDK5 oligo fluorescence polarization; percent of positive-control signal above neutral wells; activation, % at 25 µM; hit rate 0.99% among 340,000; AID 493131;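 active means mean activation above about 17%, with every replicate also reaching it, limit read from the data, passing the limit was not always enough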
Target sequence (P13346 whole entry, looked up): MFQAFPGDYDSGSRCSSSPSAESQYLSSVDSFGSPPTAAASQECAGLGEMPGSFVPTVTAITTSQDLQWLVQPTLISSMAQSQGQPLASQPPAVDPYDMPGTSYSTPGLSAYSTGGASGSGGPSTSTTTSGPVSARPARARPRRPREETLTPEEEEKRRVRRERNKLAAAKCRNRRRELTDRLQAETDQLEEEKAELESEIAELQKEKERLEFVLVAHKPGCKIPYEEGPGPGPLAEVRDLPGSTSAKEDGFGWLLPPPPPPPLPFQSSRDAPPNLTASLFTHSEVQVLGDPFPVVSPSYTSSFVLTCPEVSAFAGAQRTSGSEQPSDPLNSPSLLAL
ZTA DNA inh: blocks Epstein-Barr virus ZTA, an EBNA-1 counter-screen. P03206. ZTA-DNA binding, fluorescence polarization. inhibition, % at 11 µM. hit rate 0.15% among 320,000. AID 2234; in the data active means inhibition above about 33%
Target sequence (P03206 whole entry, looked up): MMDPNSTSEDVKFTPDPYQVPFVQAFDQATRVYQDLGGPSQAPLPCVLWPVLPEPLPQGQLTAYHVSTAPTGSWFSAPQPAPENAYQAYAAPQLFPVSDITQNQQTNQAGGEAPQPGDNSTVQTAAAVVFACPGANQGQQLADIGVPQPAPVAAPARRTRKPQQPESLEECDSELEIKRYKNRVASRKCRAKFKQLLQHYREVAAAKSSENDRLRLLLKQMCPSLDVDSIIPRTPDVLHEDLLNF
* = called active by the depositor. In the library only some 2.2% were active in any assay of this set; here they are far more common.

Cc1cccc(C(=O)Nc2nnc(S(=O)(=O)N3CCC(C)CC3)s2)c1 was read as PolyA inh -4, NALP1 inh 40*, EBNA-1 inh 7, NLRP3 yeast inh 4, dFosB activator -9 and ZTA DNA inh 22.
Screening CC(C)COc1ccc(C(=O)CCN2CCCCC2)cc1 returned PolyA inh -8, NALP1 inh 15, EBNA-1 inh 0, NLRP3 yeast inh 9, dFosB activator -5 and ZTA DNA inh 8.
`C#CCOCCOCCOCCNc1nc(N2CCN(C(=O)[C@H](CCCCN)n3cc([C@@H](N)[C@H](C)CC)nn3)CC2)nc(N2CCN(C(=O)[C@H](CCCCN)n3cc([C@@H](N)CC(N)=O)nn3)CC2)n1` gave NLRP3 yeast inh 14 and dFosB activator -2.
`O=C(CSc1nc(=O)n2ccccc2n1)N1CCCCCC1` gave PolyA inh 22, EBNA-1 inh -5, NLRP3 yeast inh 10, dFosB activator 0 and ZTA DNA inh 2.
Cc1cc(N/N=C/c2ccccc2)nc(NCc2ccccc2)n1 was read as PolyA inh -6, NALP1 inh 56, EBNA-1 inh 6, NLRP3 yeast inh 30, dFosB activator 38* and ZTA DNA inh -7.
`COc1ccc(C2C3=C(N=C4SCC(=O)N42)c2ccccc2CC3)cc1` (centres undefined) gave PolyA inh 8, NALP1 inh 38*, EBNA-1 inh 10, NLRP3 yeast inh 8, dFosB activator 2 and ZTA DNA inh -4.
CCN1CCN(c2c(/C=C3\SC(=S)N(Cc4ccco4)C3=O)c(C)c(C#N)c(=O)n2C)CC1 was read as PolyA inh 12, EBNA-1 inh 7, NLRP3 yeast inh 13, dFosB activator 56* and ZTA DNA inh 5.
Screening COc1ccccc1Oc1ccc2c(c1)C(=O)N(c1ccc(O)cc1)C2=O returned NALP1 inh 28*, EBNA-1 inh 2, NLRP3 yeast inh 4, dFosB activator 13 and ZTA DNA inh 14.
CC(NCC(O)COC1CCC(C(C)(C)C)CC1)c1ccccc1 (centres undefined) was read as PolyA inh -51, NALP1 inh 25*, EBNA-1 inh -5, NLRP3 yeast inh 32, dFosB activator 6 and ZTA DNA inh -31.
For O=C(COc1ccc([N+](=O)[O-])cc1Cl)N1CCc2ccccc21 the results were NLRP3 yeast inh -5 and dFosB activator 0.
CCN(CC)CCCNC(=O)c1cn(CCOC)c(=O)c2c1c1ccccc1n2C was read as NALP1 inh 31*, EBNA-1 inh 1, NLRP3 yeast inh -7, dFosB activator -3 and ZTA DNA inh -5.
For CC(C)N1CCN(S(=O)(=O)c2ccc3ccccc3c2)CC1 the results were PolyA inh -20, NALP1 inh 11, EBNA-1 inh 153*, NLRP3 yeast inh 13, dFosB activator 1 and ZTA DNA inh 133*.
Screening O=C(CSCc1ccc(Cl)cc1)N/N=C/c1ccccc1 returned PolyA inh 1, NALP1 inh 19, EBNA-1 inh -7, NLRP3 yeast inh 21, dFosB activator 2 and ZTA DNA inh -14.
For CC1(C)C(=O)Nc2ccccc2N1C(=O)COC(=O)CNS(=O)(=O)c1ccc(Br)cc1Cl the results were dFosB activator -16.
For CC(C)(C)CC(=O)Nc1cccc2c1CCCC2 the results were PolyA inh -2, NALP1 inh -1, EBNA-1 inh 13, NLRP3 yeast inh 3, dFosB activator -10 and ZTA DNA inh 6.
CN(C)c1ccc2nc3ccc(=[N+](C)C)cc-3sc2c1 was read as NALP1 inh 20, EBNA-1 inh active, NLRP3 yeast inh 24 and dFosB activator 40*.
O=C(CCN1C(=O)/C(=C/c2cccs2)SC1=S)Nc1ccccc1O was read as PolyA inh -4, NALP1 inh -18, EBNA-1 inh 3, NLRP3 yeast inh 11, dFosB activator 21* and ZTA DNA inh 7.
`Cc1ccc(C2(C(F)(F)F)N=C3Sc4cc(C)ccc4N3C(=O)N2)cc1` (centres undefined) gave PolyA inh inconclusive, NALP1 inh 36*, EBNA-1 inh 2, NLRP3 yeast inh 15 and ZTA DNA inh 4.
For CCN1/C(=C/C=C/C=C/C=C/c2sc3ccccc3[n+]2CC)Sc2ccccc21 the results were PolyA inh -3, NALP1 inh 39*, EBNA-1 inh 42*, NLRP3 yeast inh 25, dFosB activator 14 and ZTA DNA inh 60*.
Screening COCCNC(=O)CN(Cc1ccc(Cl)cc1)S(C)(=O)=O returned PolyA inh -1, NALP1 inh 33, EBNA-1 inh 0, NLRP3 yeast inh -11, dFosB activator -4 and ZTA DNA inh 8.
Screening Oc1ccc(Nc2nc(NCC3CCCO3)c3ccccc3n2)cc1 (centres undefined) returned PolyA inh 6, NALP1 inh -3, NLRP3 yeast inh 18 and dFosB activator 15.
`CCc1nc(N2CCN(C(=O)CCl)CC2)c2c3c(sc2n1)CC(C)CC3` (centres undefined) gave PolyA inh -27, NALP1 inh 40*, EBNA-1 inh -5, NLRP3 yeast inh 24, dFosB activator -1 and ZTA DNA inh -17.
Screening CC(=O)Nc1nc2n(n1)C(c1ccccc1)C=C(c1ccccc1)N2 (centres undefined) returned PolyA inh 2, NALP1 inh -14, EBNA-1 inh 8, NLRP3 yeast inh 3, dFosB activator -19 and ZTA DNA inh 4.
`COc1ccc(NC(=O)COc2ccc(/C=N/NC(=O)c3cccnc3)cc2OC)cc1` gave PolyA inh 11, NALP1 inh 25, EBNA-1 inh 11, NLRP3 yeast inh 15, dFosB activator -11 and ZTA DNA inh 10.
